This note sets out measurements from PubChem BioAssay AID1688 (National Center for Advancing Translational Sciences (NCATS), 2009).

Molecules are shown by their SMILES. Among all 220,000 compounds or so, about 2,400 (1.1%) were called active. About 7% were inconclusive and are not listed. This is one part of a sample in which actives are shown more often than they occur. Calls follow the shape of the dose curve; as a rule, active = well fitted inhibition curve with a large enough effect; inconclusive = small, poorly fitted or top-dose-only effect, or effect the other way; inactive = no such curve, though single readings can be large or run the other way.
% is scaled to controls: 0 for no effect and ±100 for the full control effect; potency is read from the fitted curve at half-maximal effect.

A short description of the assay: qHTS Multiplex Assay to Identify Dual Action Probes in a Cell Model of Huntington: Aggregate Formation (GFP). Also: nearly all actives have a fitted effect of over 60% in size. To be noted: PC12 HttQ103-GFP aggregates, Acumen cytometry, 40 h; series mostly up to 9.22 µM; activity change, negative = inhibition: at the top concentration. An outline of the steps: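 Aggregates are detected as GFP objects 1–25 µm with signal 6 STDEV over background in lysates of induced PC12 cells. These carry Huntingtin exon 1 with 103 glutamines fused to GFP under an ecdysone promoter; compounds titrated.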
(In general: qHTS replaces the single test concentration by a dilution series.)
As for `O=C(Cc1ccc(-c2ccccc2)cc1)NC(c1ccccc1)c1ccccc1`, the “activity change, negative = inhibition” value is -10.3% [at 46.1 µM] (inactive). Regarding `CCN1/C(=C/C(=S)Nc2ccccc2)Sc2ccccc21`, the “activity change, negative = inhibition” value is 4.06% (inactive). As to `O=C(CSc1nc2ccccc2[nH]1)c1cccs1`, the “activity change, negative = inhibition” value was 9.78% [at 46.1 µM] (inactive).

Take `Brc1ccc(C2=CC(c3ccco3)n3ncnc3N2)cc1` (stereo not drawn): the “activity change, negative = inhibition” value is -24.3% [at 46.1 µM] (inactive).

Take `COC(=O)c1sccc1NN1C(=O)c2ccccc2C1=O`: the “activity change, negative = inhibition” value is -15.1% (inactive). Consider `O=C(Cc1ccc(Cl)c(Cl)c1)Nc1ccc(SC(F)F)cc1`, for which the Potency was 12.6 µM (active). Consider `COc1ccc(S(=O)(=O)N(CC(=O)N/N=C/c2ccccc2C(=O)O)c2ccccc2OC)cc1`, for which the “activity change, negative = inhibition” value is 12.6% (inactive). Still for that read-out and setting: under `CCOc1ccccc1N1CN(Cc2ccccc2)CNC1=S` stands -10.6% (inactive); under `Cc1ccc(N2C(=O)CN=C2Nc2nc(C)cc(C)n2)cc1`, 8.49% (inactive); under `O=C(CCCN1C(=O)/C(=C\c2ccco2)SC1=S)Nc1cccc2ccccc12`, 24.3% (inactive). For `Fc1ccccc1/C=N/n1c(-c2cccnc2)n[nH]c1=S`, the “activity change, negative = inhibition” value is -12.6% (inactive). On to `CCOc1cccc(C(=O)Nc2cccnc2)c1`, for which the “activity change, negative = inhibition” value is 9.21% [at 46.1 µM] (inactive). The same measure, in the same setting: in the case of `O=C(Nc1cn(-c2ccccc2)nc1-c1ccccc1)c1ccccc1` it was -21% [at 46.1 µM] (inactive); in that of `Cc1nc(=O)c(-c2ccccc2)c(C)n1-c1ccc(Br)cc1`, 8.99% (inactive). Take `Clc1ccc2c(c1)C1=C(C(c3ccncc3)O2)C(c2ccc(Br)cc2)n2ncnc2N1` (stereo not drawn): the Potency is 12.6 µM (active). As for `COCCN1C2=C(COC(C)(C)C2)C(=S)NC1c1ccccc1` (stereo not drawn), the “activity change, negative = inhibition” value was 23.8% (inactive). As to `Cc1cccc(C)c1NC(=O)NC1=CCCN1C`, the “activity change, negative = inhibition” value is -4.99% [at 46.1 µM] (inactive).

As to `O=C(Nc1cccc(Cl)c1)Nc1ccccc1NS(=O)(=O)c1cccs1`, the Potency is 11.2 µM (active). On to `O=C(OCc1ccccc1)c1ccc(O)cc1`, for which the “activity change, negative = inhibition” value was 6.43% [at 46.1 µM] (inactive).

Regarding `Cc1onc(-c2ccccc2)c1C(=O)N1CCOCC1`, the “activity change, negative = inhibition” value is -8.31% [at 46.1 µM] (inactive).

Consider `COc1ccc(Cl)cc1C(=O)NNC(=O)c1nc2nc(C)cc(C)n2n1`, for which the “activity change, negative = inhibition” value was 16.4% (inactive).

Take `CCOc1ccc(NC(=O)c2ccccc2NS(C)(=O)=O)cc1`: the “activity change, negative = inhibition” value is 20.3% (inactive). As to `Clc1ncn(CCOc2ccccc2)c1Cl`, the “activity change, negative = inhibition” value is -7.07% (inactive). As for `Cc1nc2ccccc2c(C)c1C(=O)c1ccc(F)cc1`, the Potency was 7.94 µM (active).

Regarding `Nc1ccc(C(=O)Nc2ccccc2N)cc1`, the “activity change, negative = inhibition” value was 2.49% [at 46.1 µM] (inactive). Consider `O=S(=O)(c1ccc(F)cc1)N1CC=C(c2ccccc2)CC1`, for which the “activity change, negative = inhibition” value was -11.9% (inactive). With `CN(C)c1ccc(/C=C/C(=O)c2ccc(O)cc2)cc1[N+](=O)[O-]`, the “activity change, negative = inhibition” value is -9.72% (inactive). The same measure, in the same setting: in the case of `CC(C)(C)OC(=O)NCCCCCC(=O)N/N=C/c1coc2ccccc2c1=O` it was -27.8% (inactive); in that of `CCOC(=O)N/N=C1\CC(C)S(=O)(=O)c2ccc(Cl)cc21` (stereo not drawn), 2.2% (inactive).

`O=S(=O)(Nc1ccccc1N1CCOCC1)c1ccc(Cl)s1`: the “activity change, negative = inhibition” value is -24.5% [at 46.1 µM] (inactive). For `CCN(CC)S(=O)(=O)c1ccc(Cl)c(NC(=O)c2ccncc2)c1`, the “activity change, negative = inhibition” value is -14.4% (inactive). Turning to `CC(C)(O)c1ccccc1CC[C@H](SCC1(CC(=O)O)CC1)c1cccc(/C=C/c2ccc3ccc(Cl)cc3n2)c1`, the “activity change, negative = inhibition” value is 6.98% [at 46.1 µM] (inactive). With `CCOC(=O)c1c(C)nn(-c2ncccc2NC(=O)CCC(=O)O)c1C`, the “activity change, negative = inhibition” value was 16.3% (inactive). For `CCC(=O)/C=C1\Sc2ccccc2N1CC`, the “activity change, negative = inhibition” value is -1.12% [at 46.1 µM] (inactive). In the case of `OCCCNc1nccc(-c2cc(Nc3cccc(Cl)c3)ncn2)n1`, the Potency is 0.794 µM (active). Turning to `O=C1CC(Cc2ccc(Cl)cc2)C(=O)N1c1cc(Cl)ccn1` (stereo not drawn), the “activity change, negative = inhibition” value was 6.88% (inactive). The same measure, in the same setting: in the case of `CCCc1nc2oc3c(=O)[nH]cnc3c2c2c1COC(C)(C)C2` it was 9.46% (inactive); in that of `CCC(=O)Nc1ccc(C(=O)Nc2cccc(OC)c2)cc1`, 0.618% [at 46.1 µM] (inactive).

For `COC(=O)C1=C(C)N(C)C(=S)NC1c1cc(OC)ccc1OC` (stereo not drawn), the “activity change, negative = inhibition” value is -3.02% [at 46.1 µM] (inactive). As to `CCN1/C(=C/c2ccc3ccc(C)cc3[n+]2CC)Sc2ccccc21`, the Potency is 7.94 µM (active).

Regarding `Cc1ccc(-n2[nH]c(C)c(/C=N/NC(=O)c3cccc([N+](=O)[O-])c3)c2=O)cc1C`, the Potency was 5.01 µM (active). Take `CCOC(=O)c1sc(NC(=O)CSc2ncccn2)c(C#N)c1C`: the “activity change, negative = inhibition” value is -1.2% [at 46.1 µM] (inactive). Same read-out and setting: in the case of `COCCN1C(=O)N[C@@H](c2ccccc2)C(C(=O)OC)=C1C` it was 17.3% [at 46.1 µM] (inactive). Take `Cc1cccc(NC(=O)c2sc3nc4c(c(-c5ccco5)c3c2N)CCC4)c1`: the “activity change, negative = inhibition” value was -5.16% [at 46.1 µM] (inactive).

Consider `COCCNC(=O)c1ccccc1-c1nc(-c2ccccc2Cl)no1`, for which the “activity change, negative = inhibition” value was 8.12% [at 46.1 µM] (inactive). Still for that read-out and setting: in the case of `COC(=O)c1cc(NC(=O)c2cccnc2)ccc1N1CCOCC1` it was 1.39% (inactive); in that of `Cc1nnc(C)c2c(C)n(N)c(C)c12`, 0.29% (inactive). As to `O=C1CC2(CC(c3ccc(Cl)cc3)=NO2)C(=O)N1c1ccccc1` (stereo not drawn), the “activity change, negative = inhibition” value was -18.5% (inactive). Take `O=C(CSc1ncn[nH]1)Nc1ccnc2ccccc12`: the Potency is 11.2 µM (active). For `CC[n+]1c(C)n(-c2ccccc2)c2ccc(NC(C)=O)cc21`, the Potency was 3.98 µM (active).

Take `Cn1nccc1CNC(=O)c1ccnn1C`: the “activity change, negative = inhibition” value was 17.5% [at 46.1 µM] (inactive). `CCn1c(SCc2ccc(C)cc2)nnc1-c1nn(-c2ccccc2)ccc1=O`: the “activity change, negative = inhibition” value is 9.93% [at 46.1 µM] (inactive).

As to `COc1ccc(SCCN2CCN(CC(C)C)CCC2=O)cc1`, the “activity change, negative = inhibition” value was -1.2% (inactive).
